Results filed as inconclusive are left out. Calls of active or inactive are those of the source. The call rests on the fitted dose curve; in most records, active means well fitted inhibition curve with a large enough effect; inconclusive means small, poorly fitted or top-dose-only effect; inactive means no such curve, though single readings can be large or run the other way.
The compounds below were run on Zika virus NS2B-NS3 protease (linked) (assay: Optimization screen NINDS Rhodamine qHTS for Zika virus inhibitors: Linked NS2B-NS3 protease assay). Details: fluorogenic rhodamine substrate; series mostly up to 105 µM; activity change, negative = inhibition: at the top concentration.
Excerpt: Avindra Nath, Ph.D., National Institute of Neurological Disorders and Stroke (NINDS), Bethesda, MD
Radhakrishnan Padmanabhan, Ph.D., Georgetown University (GU), Washington D.C.
Zika Virus causes congenital defects, including microcephaly and is associated with Guillain-Barre syndrome, eningoencephalitis and myelitis in infected adult. […] Using a target-based approach, we hope to establish a screening paradigm to uncover novel, cell-active NS2B-NS3 protease (Zika Virus) specific inhibitors from NCATS' collection of small molecules using qHTS.
Four assay panel was created to identify potential Zika Virus inhibitors. Namely, (1) GU unlinked NS2B-NS3 AMC tagged protease qHTS, (2) GU unlinked NS2B-NS3 Rhodamine tagged protease qHTS, (3) NINDS linked NS2B-NS3 AMC tagged protease qHTS, (4) NINDS linked NS2B-NS3 Rhodamine tagged protease qHTS. Active compounds were re-acquired and re-screened to confirm inhibition. Inhibitors were further screened against various confirmatory and counterscreens in dose response format.
Early Translation Branch (ETB)
National Center for Advancing Translational Sciences (NCATS), Rockville, MD
National Institute of Health (NIH), Bethesda, Maryland
For the linked assay, Nath lab (NINDS) provided the purified linked NS2B-NS3 protease which is consists of hydrophilic domain of NS2B linked to the NS3 protease domain by a flexible (-GGGGSGGGG-) linker. Control compound aprotinin is obtained from Thermo Scientific (#78432; Waltham, Massachusetts). Rhodamine110 substrate ([N-Cbz]-Nle-Lys-Arg-Arg-Rhod110-Arg-Arg-Lys-Nle-[N-Cbz]) was purchased from either Genscript or Bachem.
1536-well Protease (Rhodamine110 Substrate) Assay:
Briefly, 3 microL of enzyme (25 nM final concentration), in assay buffer (10 mM Tris-HCl pH 8.0 with 0.01% Tween 20) were dispensed into a 1,536-well solid-bottom black plate (Greiner Bio One, Monroe, NC). Twenty-three nL of compounds (final concentration range 7.28 nM to 114 microM) or control Aprotinin (final concentration range 3.47 nM to 114 microM) were transferred via Wako Pin-tool (Wako Automation, Richmond, VA). Samples were incubated (room temperature, protected from light) for 15 minutes followed by a 1 microL Rhodamine110 substrate addition (1.5 microM final concentration). Plates were then immediately read on a ViewLux High-throughput CCD imager (PerkinElmer, Waltham, MA) equipped with FITC fluorescence optics (480(20) nm excitation, 540(25) nm emission), then incubated (room temperature, protected from light) for 15 minutes (~15% conversion). The change in fluorescence intensity over the 15-minute reaction period was normalized against no-inhibitor and no-enzyme controls and the resulting percent inhibition data were fitted to a 4-parameter Hill equation. Aprotinin was used as intraplate control.

Compound | activity change, negative = inhibition | outcome
COC1C(O)C(C)O[C@@H](OC2CC[C@@]3(C)C4CC[C@]5(C)C(C6=CC(=O)OC6)CC[C@@]5(O)C4CC[C@@H]3C2)C1O (stereo not given in full) | 11.3% (inactive) | –
CC(C)=CCN1CC[C@@]2(C)c3cc(O)ccc3C[C@@H]1[C@@H]2C | -11.2% [at 228 µM] (inactive) | –
C[C@H]1O[C@@H](O[C@H]2[C@@H](O)C[C@H](O[C@H]3[C@@H](O)C[C@H](O[C@H]4CC[C@@]5(C)[C@H](CC[C@@H]6[C@@H]5CC[C@]5(C)[C@@H](C7=CC(=O)OC7)CC[C@]65O)C4)O[C@@H]3C)O[C@@H]2C)C[C@H](O)[C@@H]1O | 29.8% [at 228 µM] (inactive) | –
C[C@@H]1[C@@H]2Cc3ccc(O)cc3[C@@]1(C)CCN2CCc1ccccc1 | -4.89% [at 228 µM] (inactive) | –
C[C@@H]1O[C@@H](O[C@H]2C[C@@H](O)[C@]3(CO)[C@H]4[C@H](O)C[C@]5(C)[C@@H](C6=CC(=O)OC6)CC[C@]5(O)[C@@H]4CC[C@]3(O)C2)[C@H](O)[C@H](O)[C@H]1O | – | inactive
CC(C)OC(=O)Nc1ccccc1 | -10.4% [at 228 µM] (inactive) | –
C[C@@H]1[C@@H]2Cc3ccc(O)cc3[C@@]1(C)CCN2CC1CC1 | -1.76% (inactive) | –
C[C@H]1O[C@@H](O[C@H]2[C@@H](O)C[C@@H](O[C@H]3[C@@H](O)C[C@H](O[C@H]4CC[C@@]5(C)[C@H](CC[C@@H]6[C@@H]5CC[C@]5(C)[C@@H](C7=CC(=O)OC7)CC[C@]65O)C4)O[C@@H]3C)O[C@@H]2C)C[C@H](O)[C@@H]1O | 18% [at 228 µM] (inactive) | –
C=CCN1CCC2(C)c3cc(O)ccc3CC1C2C (stereo not given) | 4.68% (inactive) | –
CN1CC[C@@]23CCCCC2C1Cc1ccc(O)cc13 (stereo not given in full) | -6.91% (inactive) | –
CN1CC[C@@]23CCCC[C@@H]2[C@@H]1Cc1ccc(O)cc13 | -9.26% (inactive) | –
CC1O[C@@H](O[C@@H]2C(O)C[C@H](O[C@@H]3C(O)C[C@@H](OC4CC[C@@]5(C)C6CC[C@]7(C)C(C8=CC(=O)OC8)CC[C@@]7(O)C6CC[C@@H]5C4)OC3C)OC2C)CC(O)[C@H]1O (stereo not given in full) | 5.19% (inactive) | –
Cc1ccc2c(c1)[C@]13CCCC[C@@H]1[C@H](C2)N(C)CC3 | -3.81% (inactive) | –
C[C@H]1O[C@@H](O[C@H]2[C@@H](O)C[C@H](O[C@H]3[C@@H](O)C[C@H](O[C@H]4CC[C@]5(C)C6CC[C@]7(C)[C@@H](C8=CC(=O)OC8)CC[C@]7(O)C6CC[C@@H]5C4)O[C@@H]3C)O[C@@H]2C)C[C@H](O)[C@@H]1O (stereo not given in full) | 54.4% (inactive) | –
C=CCN1CC[C@]23CCCCC2[C@H]1Cc1ccc(O)cc13 (stereo not given in full) | -8.8% (inactive) | –
C=CCN1CCC2(C)c3cc(O)ccc3C[C@H]1[C@H]2C | -10.8% (inactive) | –
CC[C@H](C)[C@H]1O[C@]2(C=C[C@@H]1C)C[C@@H]1C[C@@H](C/C=C(\C)[C@@H](O[C@H]3C[C@H](OC)[C@@H](O[C@H]4C[C@H](OC)[C@@H](O)[C@H](C)O4)[C@H](C)O3)[C@@H](C)/C=C/C=C3\CO[C@@H]4[C@H](O)C(C)=C[C@@H](C(=O)O1)[C@]34O)O2 | 15.2% (inactive) | –
C[C@@H]1O[C@@H](O[C@H]2C[C@@H](O)[C@]3(CO)C4C(CC[C@]3(O)C2)[C@@]2(O)CC[C@H](C3=CC(=O)OC3)[C@@]2(C)C[C@H]4O)[C@H](O)[C@H](O)[C@H]1O (stereo not given in full) | 0% (inactive) | –
CO[C@H]1[C@@H](O)CC(OC2[C@@H](O)CC(OC3[C@@H](O)C[C@H](OC4CC[C@@]5(C)C(CCC6C5CC(O)[C@]5(C)[C@H](C7=CC(=O)OC7)CCC65O)C4)O[C@@H]3C)O[C@@H]2C)O[C@@H]1C (stereo not given in full) | 28.1% [at 228 µM] (inactive) | –
CC1OC(O[C@H]2C[C@@H](O)[C@]3(CO)[C@H]4[C@H](O)C[C@]5(C)[C@@H](C6=CC(=O)OC6)CC[C@]5(O)[C@@H]4CC[C@]3(O)C2)C(O)C(O)C1O (stereo not given in full) | -14.6% (inactive) | –
